The nature of assay [1]: inhibitors of TNFa-induced NFkB p65 translocation, primary screen, imaging, HUVEC, MLSMR starter and 10KST1 sets (AID 438;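 active = inhibition above 20% together with a positive visual image hit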;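 also: compound added about 3h40 before a 20 min TNFalpha stimulation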;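 as to inhibition: signal is the nuclear over cytoplasmic p65 intensity ratio per well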). The conditions noted are these: HUVEC TNFa-induced p65 nuclear translocation; cell count: measured here: nuclei count (cytotoxicity indicator), at 2.08 µM; inhibition: at 2 µM, stronger effect = higher value, 0% TNFa-plus-vehicle, 100% no-TNFa wells.
Assay [2] can be described thus: inhibitors of mutant huntingtin aggregation, primary screen, imaging, exon1htt(103Q)mCFP cells, high-content imaging (AID 483;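 active = visual image review flags a hit and inhibition of aggregation exceeds 20%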;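 also: compound exposure lasted 3 days before fixation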;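 as to nuclei count: percent of the per-plate median nuclei count of sample wells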). As to conditions: exon1htt(103Q)mCFP cell line, aggregate imaging, at 2 µM; inhibition of aggregation: stronger effect = higher value; nuclei count: measured here: cell count, toxicity.
The nature of assay [3]: inhibitors of E-selectin induction by TNFa, primary screen, imaging, HUVEC, immunofluorescence, MLSMR starter and 10KST1 sets (AID 487).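 As to inhibition: signal is fraction of cell area covered by stained E-selectin grains.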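 As to nuclei count: 100% = median nuclei count of all wells on the same plate.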 The conditions noted are these: HUVEC TNFalpha-induced E-selectin immunofluorescence imaging, at 2 µM; inhibition: stronger effect = higher value; nuclei count: measured here: cell number, toxicity.
Assay [4] addresses Voltage-gated potassium channel subunit beta-2 (Rattus norvegicus) (UniProt P62483). The assay is described as follows: KvBeta enzyme negative modulators, primary screen, biochemical, NADPH fluorescence (AID 622;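 active = fluorescence slope higher than the sample average by over 3 SD, cut at about -0.22 in these data, passing the limit was not always enough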;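 also: slope of raw intensity against log time taken from 70 to 1610 s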). As to conditions: recombinant KvBeta, 4-cyanobenzaldehyde reduction, at 10 µM, stronger effect = higher value.
For assay [5] the target is unchanged. Briefly: KvBeta positive modulators, primary screen, biochemical, NADPH fluorescence (AID 623;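 active = NADPH fluorescence slope more negative than the mean of all samples by about 3 SD, 99.7% confidence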;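 also: fluorescence intensity change per second fitted from 20 to 320 s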). The conditions noted are these: Recombinant KvBeta, NADPH fluorescence decrease slope, 10 min; at 10 µM; stronger effect = lower value.
Assay [6] concerns the target Alpha-2C adrenergic receptor (Homo sapiens) (UniProt P18825). Briefly: modulators of alpha2C/GIRK thallium flux, primary screen, cell-based, HEK293 alpha2C/GIRK1/2 (AID 624;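 active = fluorescence slope after compound addition differing from the mean of all screened samples at 99.7% confidence, in either direction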;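 also: slope of fluorescence ratio to pre-addition baseline per second over 15 to 24 s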). As to conditions: thallium flux BTC fluorescence, at 10 µM, actives lie on both sides.
Assay [7] is described as follows: inhibitors of Sendai virus-induced IRF3 signaling, primary screen, TLR/RLR signaling modifier project, cell-based, Sendai virus stimulus, luciferase, 10K MLSCN set (AID 602276;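 active = inhibition at or above 50% at 10 µM; inactive = inhibition below 50%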;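 also: firefly luciferase from ISG56 promoter only with Renilla not read in this screen; 0% = Sendai virus plus DMSO and 100% = medium plus DMSO without virus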). As to conditions: HEK293 RL24 IRF3 luciferase reporter, at 10 µM, stronger effect = higher value.
Assay [8] is described as follows: inhibitors of poly I:C-induced TLR3 signaling, primary screen, cell-based, poly I:C stimulus, luciferase, 10K MLSCN set (AID 602277;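 active = inhibition of the reporter signal at or above 50%; inactive = inhibition below 50%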). As to conditions: HEK293-TLR3 RL24 IRF3 luciferase reporter, at 10 µM, stronger effect = higher value. A general note: A reporter such as luciferase makes a cellular process visible.

Activity calls are given as the source filed them.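 The calls were made as follows, unless noted: active = visually confirmed hit in the image check and inhibition above 20%; inconclusive = visually confirmed hit but inhibition not above 20%; inactive = no visual hit in the image check.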

Sequence of Alpha-2C adrenergic receptor (Homo sapiens) (P18825 whole entry, looked up): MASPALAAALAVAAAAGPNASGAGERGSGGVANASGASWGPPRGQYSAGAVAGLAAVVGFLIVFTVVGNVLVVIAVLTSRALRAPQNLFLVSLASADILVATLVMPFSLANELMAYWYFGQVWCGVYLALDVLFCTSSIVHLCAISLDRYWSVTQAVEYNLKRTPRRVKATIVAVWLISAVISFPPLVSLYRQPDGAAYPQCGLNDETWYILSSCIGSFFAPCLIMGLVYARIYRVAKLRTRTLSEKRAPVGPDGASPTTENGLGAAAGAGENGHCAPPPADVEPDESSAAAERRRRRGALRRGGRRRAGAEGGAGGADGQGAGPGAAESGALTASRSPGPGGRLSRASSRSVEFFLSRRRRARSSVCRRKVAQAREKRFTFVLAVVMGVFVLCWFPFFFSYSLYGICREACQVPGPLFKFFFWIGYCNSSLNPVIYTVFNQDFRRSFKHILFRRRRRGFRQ
Sequence of Voltage-gated potassium channel subunit beta-2 (Rattus norvegicus) (P62483 whole entry, looked up): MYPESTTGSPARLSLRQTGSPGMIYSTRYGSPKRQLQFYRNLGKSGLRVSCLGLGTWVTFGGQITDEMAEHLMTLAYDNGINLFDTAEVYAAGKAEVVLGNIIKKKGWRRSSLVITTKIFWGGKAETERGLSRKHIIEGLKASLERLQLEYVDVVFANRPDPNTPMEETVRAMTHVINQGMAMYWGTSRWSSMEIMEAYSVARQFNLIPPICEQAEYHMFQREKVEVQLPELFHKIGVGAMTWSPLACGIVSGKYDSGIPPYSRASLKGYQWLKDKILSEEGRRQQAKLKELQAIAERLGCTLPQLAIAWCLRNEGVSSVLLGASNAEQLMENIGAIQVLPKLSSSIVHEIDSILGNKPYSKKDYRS

Turning to `O=C1c2ccccc2C(Nc2ccc3c(c2)OCCO3)N1Cc1ccco1` (centres undefined), in assay [1], the cell count worked out at 548. Further, the inhibition in assay [1] was -2% (inactive); in assay [3], -106% (inactive); in assay [7], 12.3% (inactive); in assay [8], 7.32% (inactive). The inhibition of aggregation in assay [2] is 17.5% (inactive). The figures for the nuclei count in assay [2] and in assay [3] were 102% and 132%, respectively. Moreover, in assay [4], the fluorescence slope was -0.589 (inactive). Besides, the NADPH fluorescence slope in assay [5] was -2.3e-05 (inactive). In addition, in assay [6], the slope was 0.00424 (inactive).
Regarding `CCC1(CC)C(=O)N(C)C(=O)NC1=NCc1ccccc1`, the cell count in assay [1] is 512. For the same compound, the inhibition was -4.7% (inactive) in assay [1], 24.4% (inactive) in assay [3], 18.2% (inactive) in assay [7] and 12.1% (inactive) in assay [8]. The inhibition of aggregation in assay [2] is -9.9% (inactive). Moreover, the nuclei count was 107% in assay [2] and 96.9% in assay [3]. Also, the fluorescence slope in assay [4] is -0.334 (inactive). Besides, the NADPH fluorescence slope in assay [5] was 2e-05 (inactive). In addition, in assay [6], the slope is 0.0048 (inactive).
For `O=C(CNS(=O)(=O)c1ccccc1)NCc1ccccn1`, the cell count in assay [1] was 707. The inhibition in assay [1] is -2.1% (inactive); in assay [3], -25.5% (inactive); in assay [7] it was 20.5% (inactive); in assay [8] it was 16.3% (inactive). In addition, the inhibition of aggregation in assay [2] is -10.6% (inactive). In addition, the nuclei count in assay [2] was found to be 106%; in assay [3] it was 113%. In assay [4], the fluorescence slope is -0.517 (inactive). The NADPH fluorescence slope in assay [5] was -1.9e-05 (inactive). In assay [6], the slope was 0.00515 (inactive).
In the case of `c1cncc(-c2nc3c4ccccc4nc(N4CCC(N5CCCCC5)CC4)n3n2)c1`, in assay [1], the cell count turned out to be 512. For the same compound, the inhibition is -10.4% (inactive) in assay [1], -5.9% (inactive) in assay [3], 24.2% (inactive) in assay [7] and 30% (inactive) in assay [8]. The inhibition of aggregation in assay [2] was -10.8% (inactive). For the same compound, the nuclei count is 97.3% in assay [2] and 98.2% in assay [3]. In addition, the fluorescence slope in assay [4] is -0.455 (inactive). In addition, in assay [5], the NADPH fluorescence slope was -0.000334 (inactive). Further, the slope in assay [6] was 0.00496 (inactive).
Take `Nc1nc(CSc2nc3ccccc3[nH]2)nc(N2CCOCC2)n1`: the cell count in assay [1] was determined as 675. The inhibition in assay [1] was -17.6% (inactive); in assay [3] it was -51% (inactive); in assay [7], 3.37% (inactive); in assay [8], 18.9% (inactive). Also, the inhibition of aggregation in assay [2] is -0.7% (inactive). The nuclei count in assay [2] came out at 87.9%; in assay [3] it was 111%. Moreover, in assay [4], the fluorescence slope was -0.449 (inactive). The NADPH fluorescence slope in assay [5] was -3.7e-05 (inactive). In addition, in assay [6], the slope is 0.00382 (inactive).
As to `CC(C)CCN(C)C1CCN(S(=O)(=O)c2ccc(F)cc2)CC1`, the cell count in assay [1] is 638. In addition, the inhibition in assay [1] is 0.8% (inactive); in assay [3], -35.4% (inactive); in assay [7], 10.6% (inactive); in assay [8], 40.9% (inactive). In addition, in assay [2], the inhibition of aggregation was -2.4% (inactive). The nuclei count worked out at 82.9% in assay [2] and 121% in assay [3]. In assay [4], the fluorescence slope was -0.543 (inactive). Also, the NADPH fluorescence slope in assay [5] was 1.3e-05 (inactive). Besides, in assay [6], the slope is 0.00577 (inactive).
For the compound `O=C(NCc1ccccc1)C1CCN(S(=O)(=O)N2CCCCCC2)CC1`, in assay [1], the cell count is 639. The inhibition is 0% (inactive) in assay [1], -19.7% (inactive) in assay [3], -9.73% (inactive) in assay [7] and -4.63% (inactive) in assay [8]. Also, the inhibition of aggregation in assay [2] is -6.3% (inactive). For the same compound, the nuclei count in assay [2] amounted to 106%; in assay [3] it was 112%. Besides, in assay [4], the fluorescence slope is -0.473 (inactive). For the same compound, in assay [5], the NADPH fluorescence slope is 5.6e-05 (inactive). Also, in assay [6], the slope is 0.00906 (inactive).
In the case of `O=C(CSc1nnc(-c2ccccc2)o1)NC1CCCCC1`, the cell count in assay [1] came to 355. Besides, the inhibition in assay [1] is 0% (inactive); in assay [3], -10.5% (inactive); in assay [7], 5.13% (inactive); in assay [8], 0.841% (inactive). Besides, the inhibition of aggregation in assay [2] is 8% (inactive). In addition, the nuclei count in assay [2] worked out at 109%; in assay [3] it was 103%. Further, in assay [4], the fluorescence slope is -0.55 (inactive). Moreover, the NADPH fluorescence slope in assay [5] was 2e-05 (inactive). For the same compound, the slope in assay [6] is 0.0067 (inactive).
With `Nc1ccc(-c2ccc(N)cc2C(F)(F)F)c(C(F)(F)F)c1`, the cell count in assay [1] was 510. Also, the inhibition in assay [1] is -15.4% (inactive); in assay [3] it was -3.6% (inactive); in assay [7], 16.9% (inactive); in assay [8] it was 24% (inactive). In addition, in assay [2], the inhibition of aggregation was -0.4% (inactive). For the same compound, the figures for the nuclei count in assay [2] and in assay [3] were 96.5% and 101%, respectively. For the same compound, the fluorescence slope in assay [4] was -0.446 (inactive). For the same compound, the NADPH fluorescence slope in assay [5] was -9.4e-05 (inactive). The slope in assay [6] was 0.00482 (inactive).
For the compound `COc1ccc(NC(=O)c2oc3ccc(S(=O)(=O)N4CCC5(CC4)OCCO5)cc3c2C)cc1`, in assay [1], the cell count was determined as 209. For the same compound, the inhibition was -4.4% (inactive) in assay [1], -77.8% (inactive) in assay [3], 3.21% (inactive) in assay [7] and 10.5% (inactive) in assay [8]. In addition, the inhibition of aggregation in assay [2] was 10% (inactive). The nuclei count in assay [2] is 83.1%; in assay [3], 121%. Moreover, the fluorescence slope in assay [4] is -0.447 (inactive). Moreover, in assay [5], the NADPH fluorescence slope is 4.2e-05 (inactive). Besides, the slope in assay [6] was 0.00642 (inactive).
As to `CCOC(=O)c1cccc(NC(=O)C2CCN(S(=O)(=O)c3cccs3)CC2)c1`, the cell count in assay [1] came out at 369. The inhibition in assay [1] is -5.7% (inactive); in assay [3] it was -45.4% (inactive); in assay [7], 3.96% (inactive); in assay [8], 5.8% (inactive). Besides, the inhibition of aggregation in assay [2] was 3.6% (inactive). Further, the nuclei count in assay [2] stood at 90.7%; in assay [3], 128%. In addition, the fluorescence slope in assay [4] is -0.634 (inactive). In addition, the NADPH fluorescence slope in assay [5] was -3.5e-05 (inactive). Moreover, the slope in assay [6] is 0.00624 (inactive).
As for `CC(C)C(C(=O)Nc1ccc2c(c1)OCO2)N1C(=O)c2ccccc2C1=O` (centres undefined), the cell count in assay [1] was 696. Besides, the inhibition in assay [1] is -1% (inactive); in assay [3], 77.1% (active); in assay [7] it was 14.6% (inactive); in assay [8] it was 25.5% (inactive). Also, in assay [2], the inhibition of aggregation was 10.6% (inactive). Also, the values for the nuclei count in assay [2] and in assay [3] were 109% and 85%, respectively. Moreover, in assay [4], the fluorescence slope was -0.411 (inactive). Also, in assay [5], the NADPH fluorescence slope is -8.9e-05 (inactive). Besides, in assay [6], the slope is 0.00641 (inactive).
For the compound `c1ccc(N=P(c2nc3ccccc3o2)(N2CCOCC2)N2CCOCC2)cc1`, in assay [1], the cell count worked out at 547. Besides, the inhibition in assay [1] was -7.9% (inactive); in assay [3], -1.8% (inactive); in assay [7], 3.09% (inactive); in assay [8], -19.6% (inactive). Besides, the inhibition of aggregation in assay [2] is 23.4% (inactive). The nuclei count in assay [2] came out at 87.6%; in assay [3], 107%. The fluorescence slope in assay [4] is -0.497 (inactive). Besides, in assay [5], the NADPH fluorescence slope is -1.9e-05 (inactive). The slope in assay [6] is 0.00625 (inactive).
For the compound `O=C1CCCCCC1C1(O)C(=O)Nc2ccccc21` (centres undefined), in assay [1], the cell count is 349. The inhibition in assay [1] is 10% (inactive); in assay [3], -26.3% (inactive); in assay [7] it was 9.01% (inactive); in assay [8], 29% (inactive). For the same compound, the inhibition of aggregation in assay [2] is -6% (inactive). In addition, the figures for the nuclei count in assay [2] and in assay [3] were 101% and 116%, respectively. In assay [4], the fluorescence slope is -0.424 (inactive). In addition, the NADPH fluorescence slope in assay [5] was 4e-05 (inactive). In assay [6], the slope was 0.00358 (inactive).

By inhibition is commonly meant the change of the read-out against control, counted positive when it falls.

For the origin of these results see PubChem BioAssay.
